The values that follow come from PubChem BioAssay.

Molecules are shown by their SMILES. Calls of active or inactive are those of the source. Unless noted, no rule for the calls is given here.

Experiment [1] in a line: compounds binding Alexa647 anti-His antibody – biochemical, small-molecule microarray, 635 nm fluorescence, artefact control for SMM control protein annotation, primary screen (AID 1128).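 Also: score merges feature fluorescence with signal-to-noise for each printed compound spot.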 To be noted: higher = more signal.
Experiment [2] concerns Human papillomavirus type 1a E7 protein (residues 1-88). Description: HPV1a E7 small-molecule binders, primary screen, biochemical, small-molecule microarray, residues 1-88, 635 nm (AID 1129). To be noted: small-molecule microarray binding, fluorescence 635 nm; higher = more signal.
Experiment [3] addresses Focal adhesion kinase 1 (Homo sapiens) (UniProt Q05397). As to the kind of experiment: PTK2 protein binding on printed compound slides – biochemical, small-molecule microarray, 635/667 nm fluorescence, BSA, DTT, primary screen (AID 1130).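 Also: composite of spot emission at 667 nm and signal to noise over triplicate slides.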 To be noted: 635 nm fluorescence, higher = more signal.
The subject of experiment [4] is Fibrinogen (Alexa647-labelled). Description: Alexa647-fibrinogen binding to printed small molecules – biochemical, small-molecule microarray, 635/667 nm fluorescence, artefact control for SMM control-protein annotation, profiling panel (AID 1131).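 Also: z-score merges 667 nm fluorescence with per-spot signal-to-noise over triplicate slides.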 The settings on record: fibrinogen-A647 binding fluorescence, higher = more signal.
For experiment [5], the target named is Follistatin (Homo sapiens) (UniProt P19883). As to the kind of experiment: FST protein binding to printed compounds – biochemical, small-molecule microarray, 635/667 nm fluorescence, primary screen (AID 1132). The settings on record: 635 nm fluorescence, higher = more signal.
Follistatin (Homo sapiens), sequence (P19883 whole entry, looked up): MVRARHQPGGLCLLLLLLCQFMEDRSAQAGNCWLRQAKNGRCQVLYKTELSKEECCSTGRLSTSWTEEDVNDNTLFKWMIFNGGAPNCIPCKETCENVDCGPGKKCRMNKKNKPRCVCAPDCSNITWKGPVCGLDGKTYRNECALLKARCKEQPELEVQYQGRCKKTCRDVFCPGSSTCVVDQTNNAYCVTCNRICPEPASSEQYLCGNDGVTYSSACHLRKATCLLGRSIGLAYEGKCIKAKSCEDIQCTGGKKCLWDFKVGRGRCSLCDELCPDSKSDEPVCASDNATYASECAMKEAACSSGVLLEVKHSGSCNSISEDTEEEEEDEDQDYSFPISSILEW
The target of experiment [6] is Fibroblast growth factor 2 (Homo sapiens) (UniProt P09038). As to the kind of experiment: basic fibroblast growth factor binding to printed compounds – biochemical, small-molecule microarray, 635/667 nm fluorescence, primary screen (AID 1133). To be noted: FGF2, fluorescence 635/667, higher = more signal.
Fibroblast growth factor 2 (Homo sapiens), sequence (P09038 whole entry, looked up): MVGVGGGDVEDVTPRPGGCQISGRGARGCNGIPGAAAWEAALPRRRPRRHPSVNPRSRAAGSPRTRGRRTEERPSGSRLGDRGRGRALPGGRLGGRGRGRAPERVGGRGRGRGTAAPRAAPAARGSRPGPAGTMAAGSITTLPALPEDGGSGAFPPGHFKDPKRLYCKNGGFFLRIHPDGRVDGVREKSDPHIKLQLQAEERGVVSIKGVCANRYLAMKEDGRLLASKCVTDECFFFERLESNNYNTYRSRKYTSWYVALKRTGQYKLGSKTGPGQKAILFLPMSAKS
The nature of experiment [7]: JC-1 mitochondrial potential readout, lung cancer cells – cell-based, A549, JC-1 fluorescence, basal, 24 h, 100 nL, profiling panel (AID 1138).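 Also: A549 lung adenocarcinoma cells under basal conditions with no added stimulus; test concentration not given here.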 To be noted: higher = more signal.
A further experiment deals with Lefty1. Description: Lefty1 protein binding to printed compounds – biochemical, small-molecule microarray, 635/667 nm fluorescence, primary screen (AID 1139). The settings on record: fluorescence 635/667, higher = more signal.
In experiment [8] the test system is wheat germ agglutinin (Triticum aestivum), Alexa647-labelled. Description: Alexa647-WGA lectin binding to printed small molecules – biochemical, small-molecule microarray, 635/667 nm fluorescence, artefact control for SMM control-protein annotation, profiling panel (AID 1140).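 Also: score merges 667 nm feature emission with signal to noise over triplicate slides.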 To be noted: WGA-A647 binding, 635 nm fluorescence, higher = more signal.
The target in experiment [9] is Luciferin 4-monooxygenase (Photinus pyralis) (UniProt P08659). As to the kind of experiment: inhibition of purified Photinus pyralis luciferase – biochemical, luminescence, purified enzyme, 2006 set, primary screen (AID 1141).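 Also: cell-free assay with purified firefly luciferase at 100 ng per well in PBS; test concentration not given here.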 To be noted: purified firefly luciferase, SteadyGlo luminescence, 30 min; higher = more signal, called active from +8 up or from −8 down.
Luciferin 4-monooxygenase (Photinus pyralis), sequence (P08659 whole entry, looked up): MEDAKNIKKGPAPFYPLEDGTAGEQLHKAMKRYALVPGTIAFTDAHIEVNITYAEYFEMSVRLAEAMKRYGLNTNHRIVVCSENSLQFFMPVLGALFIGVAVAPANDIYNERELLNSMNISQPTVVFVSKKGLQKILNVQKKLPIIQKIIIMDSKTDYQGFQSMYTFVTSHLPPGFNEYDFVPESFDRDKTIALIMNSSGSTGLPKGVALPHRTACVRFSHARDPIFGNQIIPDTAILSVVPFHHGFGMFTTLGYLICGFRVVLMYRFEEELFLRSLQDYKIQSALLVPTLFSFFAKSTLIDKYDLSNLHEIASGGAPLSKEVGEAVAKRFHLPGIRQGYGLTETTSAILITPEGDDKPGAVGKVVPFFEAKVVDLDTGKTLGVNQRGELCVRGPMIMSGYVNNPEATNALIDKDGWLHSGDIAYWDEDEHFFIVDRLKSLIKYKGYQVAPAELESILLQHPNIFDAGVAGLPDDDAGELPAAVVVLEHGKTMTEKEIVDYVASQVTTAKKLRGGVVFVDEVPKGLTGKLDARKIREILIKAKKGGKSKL
In experiment [10] the test system is Wnt5a (protein binding on small-molecule microarray). As to the kind of experiment: small molecules binding Wnt5a protein – biophysical, small-molecule microarray, 635/667 nm fluorescence, primary screen (AID 1142).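 Also: fluorescence read at 667 nm with signal to noise per printed feature.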 To be noted: 635 nm fluorescence, higher = more signal.
Experiment [11] can be described thus: ATP-based viability of Huh7 replicon cells – cell-based, CellTiter-Glo luminescence, basal, 48 h, cytotoxicity control for HCV replication inhibitor project, primary screen (AID 1143).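 Also: Huh7 hepatoma cells carrying a hepatitis C replication reporter with no stimulus; test concentration not given here.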 The settings on record: higher = more signal, called active from +8 up or from −8 down.
Experiment [12] in a line: Pseudomonas biofilm growth suppression – PAO1 strain, BacTiter-Glo luminescence, LB-PBS, primary screen (AID 1144). To be noted: P. aeruginosa PAO1 biofilm, 12 h, higher = more signal.
Experiment [13] can be described thus: basal CRE-LacZ reporter activity in PC12 – cell-based, unstimulated, primary screen (AID 1145). To be noted: no forskolin, luminescence, 4.5 h, higher = more signal, called active from +8 up or from −8 down.
A short description of experiment [14]: forskolin-driven CRE-LacZ activity in PC12 – cell-based, CRE-LacZ reporter, forskolin-stimulated, primary screen (AID 1146).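 Also: PC12 cells with 6xCRE LacZ reporter stimulated by forskolin 10 µM; beta-galactosidase reporter signal reflecting CREB driven transcription.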 To be noted: luminescence, 4.5 h, higher = more signal, called active from +8 up or from −8 down.
Experiment [15] concerns the target Streptavidin (Streptomyces avidinii) (UniProt P22629). As to the kind of experiment: compounds binding control protein streptavidin – biophysical, small-molecule microarray, 635/667 nm fluorescence, artefact control for SMM compound annotation, primary screen (AID 1147).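 Also: signal reflects streptavidin binding to arrayed compounds as a control protein.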 The settings on record: higher = more signal.
Experiment [16] in a line: probe aInhba binding on compound microarray – biochemical, small-molecule microarray, 635/667 nm fluorescence, primary screen (AID 1148).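 Also: score merges 667nm spot fluorescence with signal-to-noise for antibody binding to printed compounds.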 To be noted: higher = more signal.
The target in experiment [17] is Torsin-1A (Homo sapiens) (UniProt O14656). Description: TOR1A wild-type binding on microarray – cell lysate, small-molecule microarray, lysate, 635/667 nm, primary screen (AID 1149). The settings on record: COS7 hTOR1A-WT lysate, 635 nm fluorescence, higher = more signal.
Torsin-1A (Homo sapiens), sequence (O14656 whole entry, looked up): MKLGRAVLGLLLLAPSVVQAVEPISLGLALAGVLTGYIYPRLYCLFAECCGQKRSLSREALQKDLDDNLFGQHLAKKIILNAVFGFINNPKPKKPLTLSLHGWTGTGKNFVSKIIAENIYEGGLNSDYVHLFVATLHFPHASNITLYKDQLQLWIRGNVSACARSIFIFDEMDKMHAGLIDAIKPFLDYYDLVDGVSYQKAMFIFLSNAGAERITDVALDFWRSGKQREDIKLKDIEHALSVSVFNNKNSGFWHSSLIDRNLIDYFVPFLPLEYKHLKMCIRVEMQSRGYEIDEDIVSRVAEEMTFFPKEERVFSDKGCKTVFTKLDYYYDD
For experiment [18] the target is unchanged. Description: torsin A mutant lysate binding on microarrays – cell lysate, small-molecule microarray, COS7 lysate, 635/667 nm fluorescence, primary screen (AID 1150).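 Also: score pools 667 nm emission and signal to noise measuring lysate protein binding.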 To be noted: COS7 hTOR1A mutant lysate, 635 nm fluorescence, higher = more signal.
Experiment [19] deals with Sonic hedgehog protein (Shh). Description: Sonic hedgehog microarray binding compounds – biochemical, small-molecule microarray, 635/667 nm fluorescence, primary screen (AID 1151).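 Also: Shh protein binding to compounds spotted on small-molecule microarray slides; score combines spot fluorescence intensity with signal-to-noise across triplicate slides.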 The settings on record: 635 nm fluorescence, higher = more signal.

Focal adhesion kinase 1 (Homo sapiens), sequence (Q05397 whole entry, looked up): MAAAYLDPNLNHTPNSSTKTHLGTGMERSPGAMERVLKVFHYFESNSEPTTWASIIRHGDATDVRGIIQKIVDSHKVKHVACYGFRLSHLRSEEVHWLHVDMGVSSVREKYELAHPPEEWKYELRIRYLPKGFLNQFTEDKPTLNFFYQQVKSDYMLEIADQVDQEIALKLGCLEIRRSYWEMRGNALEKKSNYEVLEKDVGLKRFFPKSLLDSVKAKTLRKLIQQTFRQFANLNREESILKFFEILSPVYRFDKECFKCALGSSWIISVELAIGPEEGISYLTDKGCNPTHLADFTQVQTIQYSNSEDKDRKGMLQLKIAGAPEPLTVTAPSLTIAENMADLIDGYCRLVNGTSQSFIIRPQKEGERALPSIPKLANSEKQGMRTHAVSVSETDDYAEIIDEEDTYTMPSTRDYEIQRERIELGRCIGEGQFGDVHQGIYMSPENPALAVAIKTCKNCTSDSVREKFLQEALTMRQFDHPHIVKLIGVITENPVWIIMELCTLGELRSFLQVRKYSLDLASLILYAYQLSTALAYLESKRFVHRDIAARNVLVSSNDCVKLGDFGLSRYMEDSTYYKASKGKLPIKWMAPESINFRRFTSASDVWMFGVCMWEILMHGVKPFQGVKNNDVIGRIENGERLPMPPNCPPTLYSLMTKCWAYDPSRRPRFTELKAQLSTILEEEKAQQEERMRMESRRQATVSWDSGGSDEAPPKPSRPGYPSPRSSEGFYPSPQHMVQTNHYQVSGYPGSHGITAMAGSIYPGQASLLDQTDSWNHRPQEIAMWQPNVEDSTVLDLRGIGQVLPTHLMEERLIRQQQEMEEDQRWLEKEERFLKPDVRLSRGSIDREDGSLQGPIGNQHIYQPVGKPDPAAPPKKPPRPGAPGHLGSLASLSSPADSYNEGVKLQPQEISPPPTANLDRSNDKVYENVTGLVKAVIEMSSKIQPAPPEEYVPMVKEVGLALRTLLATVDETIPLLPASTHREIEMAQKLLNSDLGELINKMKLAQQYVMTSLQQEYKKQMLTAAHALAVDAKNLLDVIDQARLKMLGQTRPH
Streptavidin (Streptomyces avidinii), sequence (P22629 whole entry, looked up): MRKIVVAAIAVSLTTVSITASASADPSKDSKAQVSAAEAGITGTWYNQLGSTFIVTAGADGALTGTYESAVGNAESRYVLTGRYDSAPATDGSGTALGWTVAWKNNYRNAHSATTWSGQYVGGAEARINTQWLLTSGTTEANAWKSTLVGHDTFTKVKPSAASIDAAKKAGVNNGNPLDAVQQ

As to `CC(CO)N1C(=O)[C@@H]2C3C(=O)OCCC/C=C\[C@H]3OC23C=CCN(c2ccc4ccccc4c2)C(=O)[C@@H]13` (stereo not given in full), the composite z-score in experiment [1] is 0.339; in experiment [2] it was -0.351; in [3] it was -0.363; in experiment [4], 0.167; in experiment [5] it was -0.382; in experiment [6] it was -0.865. In addition, the composite z-score is -0.632 in the experiment on Lefty1; 0.0312 in [8]; -0.632 in [10]; -0.342 in [15]; -0.0719 in experiment [16]; -1.72 with Torsin-1A (Homo sapiens) [17]. Also, the composite z-score in the experiment with Torsin-1A (Homo sapiens) [18] was -1.03; in [19], -0.256. For the same compound, the z-score in [7] was 0.45; in experiment [9] it was -0.846 (inactive); in experiment [11], 0.645 (inactive); in [12], -1.02 (inactive); in experiment [13], -0.0737 (inactive); in experiment [14] it was 0.156 (inactive).

In the case of `CN1C(=O)C2C=CC(C(O)c3ccc(-c4ccccc4)s3)N(N(c3ccccc3)c3ccccc3)C2C1=O` (stereo not given), the composite z-score is 0.0993 in [1]; 0.628 in [2]; 0.162 in experiment [3]; 0.528 in [4]; 1.14 in experiment [5]; -0.314 in [6]. For the same compound, the composite z-score was -0.119 in the experiment with Lefty1; 1.08 in experiment [8]; 0.123 in [10]; 1.14 in [15]; 0.12 in experiment [16]; 0.91 with Torsin-1A (Homo sapiens) [17]. In addition, the values for the composite z-score (with Torsin-1A (Homo sapiens) [18]; in [19]) were -0.0126 and 0.409, respectively. For the same compound, the z-score in experiment [7] was 0.767; in experiment [9], -0.377 (inactive); in experiment [11], -0.0598 (inactive); in experiment [12] it was -0.468 (inactive); in [13], -0.14 (inactive); in [14] it was -0.101 (inactive).

As to `CN1C(=O)C2C=CC(C(O)C3CC=CCC3)N(NC(=O)OC(C)(C)C)C2C1=O` (stereo not given), the composite z-score is 0.561 in [1]; 0.889 in experiment [2]; 0.465 in experiment [3]; -0.0919 in [4]; 1.25 in experiment [5]; 0.124 in experiment [6]. Further, the composite z-score with Lefty1 was 0.717; in [8], 1.32; in experiment [10], 0.154; in experiment [15] it was 1.15; in [16] it was 0.0301; with Torsin-1A (Homo sapiens) [17] it was 0.665. Also, the composite z-score with Torsin-1A (Homo sapiens) [18] amounted to 1.12; in experiment [19], 0.737. Also, the z-score was -0.0347 in experiment [7]; -0.71 (inactive) in experiment [9]; 0.248 (inactive) in experiment [11]; 0.0321 (inactive) in [12]; 0.626 (inactive) in [13]; 0.257 (inactive) in experiment [14].

`CCOC1=C2C(CN(S(=O)(=O)c3ccc(C)cc3)C2c2ccc(C)cc2)C2C(=O)N(c3ccccc3)C(=O)C2C1` (stereo not given): the composite z-score worked out at 0.727 in experiment [1]; 1.15 in experiment [2]; 0.553 in experiment [3]; 0.783 in experiment [4]; 0.475 in experiment [5]; 0.301 in experiment [6]. Besides, the composite z-score was 0.535 in the experiment on Lefty1; 0.4 in experiment [8]; -0.069 in experiment [10]; 0.963 in experiment [15]; 0.0906 in experiment [16]; -0.196 in the experiment with Torsin-1A (Homo sapiens) [17]. The figures for the composite z-score (in the experiment with Torsin-1A (Homo sapiens) [18]; in experiment [19]) were 0.115 and 0.364, respectively. Further, the z-score was -0.368 in [7]; 1.09 (inactive) in [9]; -0.288 (inactive) in experiment [11]; -0.382 (inactive) in [12]; -0.275 (inactive) in [13]; 0.804 (inactive) in [14].
